# From PubChem BioAssay (Tox21)
# Records with an inconclusive call do not appear. Unmarked numbers belong to inactive results. Activity calls are given as the source filed them. Calls come from the whole dose curve; as a rule, active = well fitted activation curve with a large enough effect in the repeat runs; inconclusive = weak or mixed curves; inactive = no such curve, though single readings can be large or run the other way.
# Molecular target: Nuclear receptor subfamily 1 group I member 3 (Homo sapiens) (UniProt Q14994)
# Sequence (Q14994 whole entry, looked up): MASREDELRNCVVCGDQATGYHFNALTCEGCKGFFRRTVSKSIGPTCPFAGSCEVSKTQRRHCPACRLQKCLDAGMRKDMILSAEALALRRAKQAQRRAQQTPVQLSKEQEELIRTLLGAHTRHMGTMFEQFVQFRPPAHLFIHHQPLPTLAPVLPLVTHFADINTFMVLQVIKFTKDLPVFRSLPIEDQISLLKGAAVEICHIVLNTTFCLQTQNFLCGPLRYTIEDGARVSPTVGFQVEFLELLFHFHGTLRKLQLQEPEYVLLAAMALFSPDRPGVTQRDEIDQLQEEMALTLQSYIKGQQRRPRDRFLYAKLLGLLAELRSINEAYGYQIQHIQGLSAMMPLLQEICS
# Assay: qHTS assay to identify small molecule agonists of the constitutive androstane receptor (CAR) signaling pathway (AID 1224839); note: nearly all actives have a fitted effect of over 15% in size;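 for activation: HepG2 cells stably carrying human CAR and a CYP2B6 luciferase reporter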
# Settings: HepG2 hCAR CYP2B6-luciferase, agonist mode, 24 h; series mostly up to 92.4 µM; activation: at the top concentration
# Excerpt: National Center for Advancing Translational Sciences [NCATS] NIH Chemical Genomics Center [NCGC] U.S. Environmental Protection Agency [EPA] National Institutes of Environmental Health Sciences [NIEHS] National Toxicology Program [NTP] Assay overview: The constitutive androstane receptor (CAR) is a nuclear receptor which regulates multiple drug metabolizing enzymes (DMEs) and transporters. Activating CAR will generally increase the transcription and subsequent translation of CYP2B6 and CYP3A4. These two DMEs represent about 50% of the drug metabolizing potential in the body. […] Recently, there have also been studies performed indicating CARs role in energy metabolism and cancer therapy. Therefore, inducing CARs activity could have a potential effect on diabetes and cancer. Identifying environmental toxins and compounds which modulate CAR, through the use of the Tox21 10K compound collection, will be an important step in determining the toxicity and potential therapeutic effects these factors will have on the human body.
# Assay Protocol Summary: A double-stable (hCAR and CYP2B6-2.2kb) transfected cell line, derived from human hepatoma (HepG2) cells, was utilized for the duration of the quantitative high-throughput screens. The HepG2-CYP2B6-hCAR cells suspended in DMEM culture medium supplemented with 10% FBS, 5 ug/mL blasticidin, 0.5 mg/mL geneticin, 100 U/mL penicillin and 100 ug/mL streptomycin were dispensed at 2500 cells/4 uL/well in 1536-well white solid bottom plates using a Multidrop Combi. After the assay plates were incubated at 37 C/5% CO2 for 4 hrs, 23 nL of compounds at 15 concentrations (from 5-48 columns) or positive control (from 1 to 4 columns) were transferred to the assay plates using a Pintool station. One uL of PK11195, was added using a Flying Reagent Dispenser to generate a final concentration of 0.75 uM PK11195 inside each well. After a 24 hr incubation period at 37 C/5% CO2, four uL of ONE-Glo reagent was added into the assay plates using a Flying Reagent Dispenser. After a 30 min incubation period at room temperature, the luminescence intensity in the assay plates was measured using a ViewLux plate reader.
# % is set by controls: 0 for no effect and ±100 for the full control effect; potency is the fitted concentration of half-maximal effect.
SMILES,activation,Potency
O=C(Cl)OCc1ccccc1,-1.51%,–
CCN(CCO)CCO,1.65%,–
c1cncc([C@@H]2CCCCN2)c1,7.68%,–
C[C@H]1CCCC(=O)CCC/C=C/c2cc(O)cc(O)c2C(=O)O1,–,inactive
O=C(Cl)C(Cl)(Cl)Cl,-0.452%,–
N[C@@H](Cc1ccc(Oc2cc(I)c(O)c(I)c2)c(I)c1)C(=O)O,0.134% [at 42.5 µM],–
CCOC(=O)CCl,-0.472%,–
COc1cc(CC(C)N)cc(OC)c1OC (stereo not given),-3.65%,–
C[C@@H](N)[C@@H](O)c1ccccc1,-1.93% [at 42.5 µM],–
Cl/C=C/CCl,-1.06%,–
c1ccc2c(c1)CCNC2,0.382%,–
CCCCS(=O)(=O)Cl,-2.16%,–
CCN[C@H](C)Cc1cccc(C(F)(F)F)c1,-3%,–
CC(Cl)(Cl)Cl,-0.371%,–
CC(C)C(C)(N)C#N (stereo not given),-0.483%,–
COc1cc(CCN)cc(OC)c1OC,-1.71%,–
COc1ccc2c(C(=O)c3ccc(Cl)cc3)c(C)n(CC(=O)O)c2c1,2.47% [at 42.5 µM],–
O=C1C2CC=CCC2C(=O)N1SC(Cl)(Cl)Cl (stereo not given),–,inactive
C(COCC1CO1)OCC1CO1 (stereo not given),-0.768%,–
C[C@H](N)C(=O)c1ccccc1,-0.0453%,–

SMILES,activation,Potency
CCSC(=O)Cl,-0.505%,–
[O-][Br+2]([O-])O,-4.52% [at 42.5 µM],–
O=CCCl,-1.57%,–
CCC(C(N)=O)N1CCCC1=O (stereo not given),-1.28% [at 42.5 µM],–
O=c1[nH]c2ccccc2o1,4.89%,–
ClCCCCl,-1.15%,–
C/C=C/CC#N,-1.33%,–
Clc1nc(Cl)nc(Nc2ccccc2Cl)n1,6.72%,–
CC#Cc1cc(C)nc(Nc2ccccc2)n1,–,30.6 µM (active)
C/C(=N\NC(=O)Nc1cc(F)cc(F)c1)c1ncccc1C(=O)O,–,inactive
C=CCN1CC[C@]23CCCC[C@H]2[C@H]1Cc1ccc(O)cc13,2.46% [at 42.5 µM],–
Brc1c(Br)c(Br)c(Br)c(Br)c1Br,-2.38% [at 8.39 µM],–
C#CCOC(=O)/C=C(C)/C=C/CC(C)CCCC(C)C (stereo not given),8.55%,–
CCOC(=O)Nc1cccc(OC(=O)Nc2ccccc2)c1,–,30.6 µM (active)
CS(=O)(=O)Cl,-2.05%,–
N=C(N)[Se],-2.7%,–
S=C=S,-1.63%,–
COc1cccc(C=O)c1,-0.19%,–
OP(O)c1ccccc1,-2.09%,–
O=C/C=C/c1ccco1,-0.0039%,–
